Assay results reported in PubChem BioAssay (NCI).
About 83,000 compounds went through this panel and 20% of them were active in at least one assay; those are over-represented in the sample as a whole.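 Compound tested at a single concentration for 48 hours in 96-well plates; a percent growth value below 10 was scored as active.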 Values without a mark were called inactive. Active and inactive are the calls of the source.

test system: MDA-MB-468 breast; assay: NCI-60 one-dose screen, 48 h (100 = growth as untreated, 0 = no growth, -100 = all killed); settings: 10 µM unless noted

Row | SMILES | growth
1 | O=C(Nc1nn2c(-c3cc(C(F)(F)F)cc(C(F)(F)F)c3)nnc2s1)C1CCCC1 | -17.2% (active)
2 | O=NC1CC=CCC1c1ccccc1 (configuration not stated) | 104%
3 | C=CCn1c(SCC(=O)Nc2ccc(C(=O)/C=C/c3ccc(Cl)cc3)cc2)nnc1-c1ccc(Cl)c(Cl)c1 | 81.5%
4 | COc1ccc(-c2ccc(-c3ccc(C(=N)N)o3)o2)cc1 | 15.3%
5 | COc1ccc(C)c2sc(N(Cc3cccnc3)C(=O)c3ccc(C#N)cc3)nc12 | -13.4% (active)
6 | Cc1cc(Cl)cc(CN(Cc2ccccc2)Cc2c(O)ccc3ccccc23)c1O | 102%
7 | Cc1c(C(=O)OCCO)cc(-c2ccc(Cl)cc2)n1-c1ccc(Cl)cc1Cl | 56.5%
8 | O=C(CI)OCC(COC(=O)CI)OC(=O)CI | 51.6%
9 | CCOc1cc(CCNS(=O)(=O)c2ccc(C)cc2)c(C(C)=O)cc1OCC | 67.1% [100 µM]
10 | COC(=O)[C@]12CC[C@@H](C)[C@H](C)[C@@H]1C1=CC[C@@H]3[C@@]4(C)C(c5cnco5)=C[C@@](C)(CO)C4=CC[C@@]3(C)[C@]1(C)CC2 | 17%
11 | CCN1C(=S)N(c2ccccc2)C2NC(=O)N(/N=C/C=C/c3ccccc3OC)C21 (configuration not stated) | 79%
12 | COc1ccc2c(-c3ccc(F)cc3)c(C#N)c(=NC(C)=O)oc2c1 | -8.32% (active)
13 | CC(C)C1=C[C@@]23CC[C@H]4[C@](C)(COCCC#N)CCC[C@]4(C)[C@H]2C[C@@H]1[C@@H]1[C@H]3[C@@H](OCCC#N)CC[C@@H]1OCCC#N | -4.51% (active)
14 | CCOC(=O)c1c(Nc2ccccc2)nn2c(N)c(C#N)c(-c3ccccc3)nc12 | 62.4%
15 | O=C1/C(=C\c2ccccc2)CN(C(=O)c2ccccc2F)C/C1=C\c1ccccc1 | -72.4% (active)
16 | Cc1[nH]c2ccccc2c1C1=CC(=O)C=CC1=O | 72%
17 | CSc1nn(-c2ccccc2)c2ncnc(Oc3ccc(C)cc3)c12 | 93.2%
18 | O=C(CCN1CCCC1)Nc1ccc2c(NCCc3ccccc3)c3ccccc3nc2c1 | -40.8% (active)
19 | COc1cc(C(=O)c2cc(C(C)=O)c3ccc(C)cn23)cc(OC)c1OC | -2.89% (active)

Row | SMILES | growth
20 | COc1cc(OC)c(S(N)(=O)=O)cc1C(=O)/C=C/c1ccccc1 | -43.4% (active)
21 | CC(=O)O[C@H]1CC[C@]2(C)[C@H]3CC=C4[C@@H]5[C@H](C)[C@@H](C)CC[C@]5(C(=O)NCCNCCNCCN)CC[C@@]4(C)[C@]3(C)CC[C@H]2C1(C)C | 69.2%
22 | COc1ccc(C(C)c2cc(OC)c(OC)c(OC)c2)cc1 (configuration not stated) | 41.6%
23 | O=C(O)COc1c(Cl)cc([N+](=O)[O-])cc1Cl | 99.4%
24 | CCOC(=O)c1c(C)nc2ccccc2c1/C=C/c1ccccc1 | 24.7%
25 | Nc1n[nH]c(-c2cc(Cl)ccc2O)c1-c1ccccc1 | 83.5%
26 | c1ccc(C(CC2=NCCCN2)c2ccccc2)cc1 | 102%
27 | COC(=O)[C@@H]1CCCN1C(=O)[C@@H]1CCCN1C(=O)[C@@H](Cc1c[nH]c2ccccc12)NC(=S)Nc1cc(C(F)(F)F)cc(C(F)(F)F)c1 | 2.25% (active)
28 | O=c1oc2ccccc2cc1-c1nn(-c2ccccc2)cc1/C=N/Nc1nc(-c2ccccc2)c(N=Nc2ccccc2)s1 | 48.5%
29 | COc1ccc2c(c1)CCc1[nH]nc(-c3cc(OC)c(OC)c(OC)c3)c1-2 | -4.62% (active)
30 | COc1ccc(-c2nn(-c3ccccc3)cc2/C=C/C(=O)OCc2cn(-c3ccc(F)c(Cl)c3)nn2)cc1 | 72.2%
31 | CC(=O)O[C@H]1C[C@@H]2C(C)(C)C(=O)CC[C@@]2(C)c2ccc(C(C)C)cc21 | 105%
32 | CCOc1ccc(Nc2nc(-c3c(C)nc4ncccn34)cs2)cc1 | 30.2%
33 | CCN1C(=O)N(CC)C2SC(N/N=C/c3cccs3)=NC21 (configuration not stated) | 32.4%
34 | CCCCCc1cc[n+](CC(=O)c2ccc([N+](=O)[O-])cc2)cc1 | 11.8%
35 | COc1ccc(CC(C#N)c2cc3ccccc3[nH]2)cc1 (configuration not stated) | 89.6%
36 | COC(=O)c1ccc(NC(=O)Nc2ccc(C(=O)OC)cc2)cc1 | 97.9%
37 | CC/C(=C(\c1ccccc1)c1ccc(OCCN(C)C)cc1)c1ccccc1 | -13.3% (active)
